BJeLR lethal: MLPCN primary cell-based screen for lethality selective to Ras in HRASV12 cells; BJeLR (HRASV12) viability, CellTiter-Glo ATP luminescence, 48 h; 0.17% of 300,000 active; inhibition, % (concentration not given with the values); in the data active means inhibition above about 50%; inconclusive means no clear call, values can overlap the other calls
BoNT-A LC inh2: BoNT/A light chain protease inhibitors, primary screen, biochemical, flow cytometry, MLPCN library; multiplex microsphere protease substrate cleavage; inhibition, % at 10 µM; 0.17% of 360,000 active; further: plate controls were buffer without enzyme for full effect and enzyme alone for no effect
BoNT-F LC inh: BoNT/F light chain protease inhibitors, primary screen, biochemical, flow cytometry, MLPCN library | Botulinum neurotoxin type F light chain protease (Clostridium botulinum) | Multiplex microsphere protease cleavage assay | inhibition, % at 10 µM | 0.22% of 360,000 active; in the data active means inhibition above about 35%, passing the limit was not always enough; inconclusive means no clear call, values can overlap the other calls; further: plate controls were buffer without enzyme for full effect and enzyme alone for no effect
SARS 3CLpro inh: SARS-CoV 3CLpro protease inhibitors, primary screen, biochemical, quenched FRET; AID 1706, 2009; recombinant SARS-CoV 3CLpro, quenched FRET peptide cleavage; inhibition, % at 6 µM; Replicase polyprotein 1ab (Severe acute respiratory syndrome coronavirus), P0C6X7; 0.14% of 290,000 active; in the data active means inhibition above about 12%
Bead autofluor: counter-screen for toxin protease inhibitors: compound fluorescence; fluorescence intensity (no concentration beside the values); 3.1% of 360,000 active; compound autofluorescence counterscreen, microsphere flow cytometry; stronger effect = higher value; in the data active means fluorescence intensity above about 16000; inconclusive means no clear call, values can overlap the other calls
Anthrax LF inh2: Bacillus anthracis LF protease inhibitors, primary screen, biochemical, multiplex microsphere, MLPCN library; Lethal factor (Bacillus anthracis), P15917; multiplex microsphere protease cleavage assay; inhibition, % at 10 µM; 0.12% of 360,000 active; AID 588501, 2011; further: plate controls were buffer without enzyme for full effect and enzyme alone for no effect
Target sequence (P15917 whole entry, looked up): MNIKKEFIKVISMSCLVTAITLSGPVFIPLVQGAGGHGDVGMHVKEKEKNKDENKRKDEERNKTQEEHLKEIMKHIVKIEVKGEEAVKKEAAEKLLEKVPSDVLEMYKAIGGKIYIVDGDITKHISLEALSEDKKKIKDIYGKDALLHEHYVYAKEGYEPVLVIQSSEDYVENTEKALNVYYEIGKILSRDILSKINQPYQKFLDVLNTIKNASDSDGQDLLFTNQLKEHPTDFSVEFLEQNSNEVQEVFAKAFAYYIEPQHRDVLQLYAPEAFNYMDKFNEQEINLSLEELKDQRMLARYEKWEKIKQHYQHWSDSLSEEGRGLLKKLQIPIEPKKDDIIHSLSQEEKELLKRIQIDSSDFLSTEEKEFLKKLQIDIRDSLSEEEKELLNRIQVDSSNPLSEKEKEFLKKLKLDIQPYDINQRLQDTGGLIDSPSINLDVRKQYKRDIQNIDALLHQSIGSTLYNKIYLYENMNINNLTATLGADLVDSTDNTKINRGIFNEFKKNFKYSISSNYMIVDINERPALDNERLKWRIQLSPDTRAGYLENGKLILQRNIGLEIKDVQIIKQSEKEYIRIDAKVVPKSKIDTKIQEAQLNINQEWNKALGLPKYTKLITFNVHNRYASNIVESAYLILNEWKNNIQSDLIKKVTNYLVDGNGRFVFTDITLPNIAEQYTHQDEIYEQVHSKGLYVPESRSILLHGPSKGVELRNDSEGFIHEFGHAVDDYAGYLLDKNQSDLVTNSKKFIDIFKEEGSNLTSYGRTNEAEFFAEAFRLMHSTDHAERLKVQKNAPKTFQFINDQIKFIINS
BoNT-A LC CP1: BoNT/A light chain protease inhibitors, confirmation, biochemical, flow cytometry, cherry pick 1; shares compounds with BoNT-F LC inh; multiplex microsphere protease assay; inhibition, % at 10 µM; 3% of 720 active; in the data active means inhibition above about 32%
BoNT-F LC CP1: BoNT/F light chain protease inhibitors, confirmation, biochemical, flow cytometry, cherry pick 1; AID 602140, 2011; 720 tested, under 10 active; multiplex microsphere protease cleavage assay; shares compounds with BoNT-F LC inh; inhibition, % at 10 µM; call rule not given here
LF protease CP1: Bacillus anthracis LF protease inhibitors, confirmation, biochemical, multiplex microsphere, cherry pick 1. 720 tested, under 10 active. multiplex microsphere protease cleavage assay. inhibition, % at 10 µM. shares compounds with BoNT-F LC inh; call rule not given here
* hit, by the source's call; ? = inconclusive; . = not tested or not shown. The list is not random: actives were taken first. Their share in the collection is about 3.6%. Unless noted, no stated cut-off is given here; in the data, active means inhibition above about 30%; inconclusive means no clear call, values can overlap the other calls; inactive means below that.

SMILES	BJeLR lethal	BoNT-A LC inh2	BoNT-F LC inh	SARS 3CLpro inh	Bead autofluor	Anthrax LF inh2	BoNT-A LC CP1	BoNT-F LC CP1	LF protease CP1
CCCCC(=O)NCc1ccc2c(c1)cc(C)n2C	-3.1	42.9*	16.8	-9.1	10959	46.7*	1.5	-5.2	-0.7
COc1ccc(-c2nnn(CC(=O)N(C3CCCC3)C(C)C(=O)NC3CCCC3)n2)cc1OC (stereo not given)	4.9	-1.0	-7.6	-4.4	11381	-24.2	.	.	.
Cc1cc2cc(CNC(=O)C(C)Oc3ccccc3)ccc2n1C (stereo not given)	-5.7	90.0*	-56.9	-7.8	2556	-10.2	3.8	-4.3	2.2
Fc1ccc(-c2ncc3ccccn23)cc1	8.5	35.6*	-0.9	6.8	4490	14.7	1.6	0.1	-0.5
CCC(CC)C(=O)NCc1ccc2c(c1)cc(C)n2C	-3.5	32.0*	-37.0	-2.2	3772	-1.3	1.7	-4.6	-1.9
C[C@H](CO)N1C[C@H](C)[C@@H](CN(C)S(=O)(=O)c2cccs2)Oc2ccc(NC(=O)Cn3cnnn3)cc2C1=O	.	-0.6	3.8	.	3477	-4.9	.	.	.
Cc1cc2cc(CNC(=O)Nc3ccccc3)ccc2[nH]1	-2.6	54.8*	-117.0	-0.6	3218	-84.2	6.3	-45.8	-7.6
C/C(=N\NC(=O)c1nnn(-c2nonc2N)c1CN(C)c1ccccc1)c1cccc(O)c1	0.5	-4.1	3.9	0.9	6762	2.3	.	.	.
Cc1cc(C)nc(NS(=O)(=O)c2ccc(NC(=O)c3ccc4c(c3)OCCO4)cc2)n1	8.2	4.2	35.6*	2.2	4686	2.8	0.0	-5.5	-4.4
COc1ccc(CNC(=O)c2cccc(NC(=O)c3ccccc3)c2)cc1	-3.4	4.2	40.2*	-2.5	2804	-0.3	0.2	-7.1	-1.5
CSc1ccc(C(=O)C2CCCN(CCCn3cccn3)C2)cc1 (stereo not given)	-7.3	3.4	37.2*	6.5	2175	-0.2	0.1	0.4	7.4
NC(=O)Cn1nc(-c2ccccc2)nc1-c1ccccc1	-0.3	-2.3	?	.	4464	31.0*	-2.3	-5.6	4.5
Cc1ccc(CNC(=O)COC(=O)c2ccc(Cl)c(N)c2)cc1	5.0	1.2	2.7	-5.2	7808	0.2	.	.	.
CSc1cccc(NC(N)=S)c1	0.4	-2.7	?	2.7	3703	-11.9	.	.	.
O=C(Nc1ccccc1O)c1cccc(S(=O)(=O)Nc2ccccc2O)c1	2.0	-0.1	-8.8	.	6544	3.8	-2.2	-20.8	-2.3
Cc1cc(-c2nnc(SCC(=O)Nc3ccccc3)n2C)no1	-15.0	?	?	1.6	4305	31.8*	0.6	0.5	7.5
Cc1ccc(Nc2nc(C)cc(C)n2)c(Br)c1	1.5	31.5*	35.1*	-6.4	9927	-22.6	-0.2	-3.6	-2.5
COc1ccc(-c2nnc(OC)c3ccccc23)cc1	-0.3	2.8	37.4*	1.0	4236	6.9	-0.1	-2.5	-3.7
Cc1cccc(NC(=O)c2cccc(S(=O)(=O)Nc3ccccc3C(=O)O)c2)c1	-16.4	-3.3	-47.9	2.2	3303	-6.8	0.9	-5.5	-1.8
O=C(COC(=O)c1cc[n+]([O-])cc1)Nc1ccc(Cl)cc1Cl	.	-1.5	-7.4	.	5779	0.6	.	.	.
Cc1nn(Cc2ccccc2)c(C)c1NC(=O)c1cc2nc(-c3ccco3)cc(C(F)(F)F)n2n1	-7.4	.	.	-1.0	.	.	-1.1	0.6	3.8
O=C(Cc1ccccc1)c1ccc(Cl)cc1	-2.8	?	?	0.9	3769	30.2*	1.9	-3.0	-4.7
O=C(Nc1cnn(Cc2ccc(F)cc2)c1)c1cc2nc(-c3ccco3)cc(C(F)(F)F)n2n1	-6.6	0.2	3.7	4.7	3265	-3.3	1.3	4.0	-3.6
Cc1ccccc1NS(=O)(=O)c1cccc(C(=O)Nc2cccc(C(=O)O)c2)c1	-8.0	-1.7	?	-1.4	4073	4.9	-1.0	-4.1	-0.7
CCc1ccc(-c2cc(C(F)(F)F)n3nc(C(=O)Nc4cnn(Cc5ccccc5C)c4)cc3n2)s1	12.9	4.4	10.0	1.9	10727	1.8	1.6	0.5	-4.3
SMILES	BJeLR lethal	BoNT-A LC inh2	BoNT-F LC inh	SARS 3CLpro inh	Bead autofluor	Anthrax LF inh2	BoNT-A LC CP1	BoNT-F LC CP1	LF protease CP1
CN(CC(=O)Nc1cccc(F)c1)C(=O)c1cccnc1Sc1ccccc1Cl	9.6	37.8*	0.4	.	?	0.6	1.8	5.9	4.7
O=C(c1ccco1)N(Cc1ccco1)Cc1cc2ccccc2[nH]c1=O	0.7	0.0	4.7	-2.3	5847	-1.0	.	.	.
CSc1nc(Oc2ccc(F)cc2F)cc(C(F)(F)F)n1	-2.6	1.0	41.4*	0.0	3385	3.1	0.4	-7.7	-3.0
Cc1ccc(SC(C)C(=O)Nc2cccnc2)cc1 (stereo not given)	-1.6	-0.1	-4.9	1.9	4304	-3.9	.	.	.
Cc1nc(N2CCN(C(c3ccccc3)c3ccccc3)CC2)[nH]c(=O)c1C	-5.6	2.6	35.0*	-6.6	3825	3.0	-1.0	0.4	3.1
COc1ccc(-c2noc(N3CCC(C(=O)Nc4cc(OC)ccc4OC)CC3)n2)cc1	-5.7	-0.4	-6.1	-5.1	6123	-2.2	.	.	.
CC(C)C(=O)NNC(=O)CSc1nnnn1C(C)C	-5.0	-0.4	-1.5	4.3	4777	-11.8	.	.	.
C[C@@H]1[C@H](O)C[C@@]23COC(=O)C2=CCC[C@@H]3[C@@]1(C)CC/C(=C/CO)CO	.	-0.6	-2.5	.	5726	-11.9	.	.	.
COc1ccccc1NC(=O)Nc1cnccn1	-15.2	0.4	-3.5	2.7	2659	0.2	.	.	.
CCCCCn1c(=O)c(C(=O)Nc2ncccc2C)c(O)c2ccccc21	-8.9	-4.6	38.3*	-2.7	4119	-1.2	0.3	-6.6	-3.6
Cc1ccc(NC(=O)CCc2ccc(C)o2)c(Br)c1	-7.5	3.4	90.9*	5.0	3907	-12.4	-0.1	-2.2	-2.8
COC(=O)c1cccc(NC(=O)C2COc3ccccc3O2)c1 (stereo not given)	0.1	-1.1	-17.4	-4.1	4817	-1.6	.	.	.
CCOc1ccc(C(=O)N2CCN(S(=O)(=O)c3cccs3)CC2)c(OCC)c1	-11.1	-0.3	7.8	5.7	6239	2.5	.	.	.
COC(=O)C1=C(N)Oc2cc(C)[nH]c(=O)c2C1c1ccccc1OC (stereo not given)	-2.2	-0.1	1.4	-0.6	5254	-8.2	.	.	.
O=C(CSc1n[nH]c(-c2ccncc2)n1)NCCc1ccccc1	-1.9	0.0	-5.6	-4.8	2758	1.3	.	.	.
Brc1ccc(-c2ncc3ccccn23)cc1	-13.5	1.7	-1.6	1.3	3322	9.0	0.2	-3.9	-1.5

Source: PubChem BioAssay (several laboratories)
